Shown are actives, neighbours in structure and some others; about 19% of the full set was active somewhere.
TDP1 cell CPT – growth inhibition of DT40 Tdp1-/-;hTDP1 cells with camptothecin (screen for TDP1 inhibitors). Potency, µM (series often up to 46.2 µM), actives largely listed as inhibitors. AID 686979. actives 12% (n = 420,000). chicken DT40 Tdp1-/-;hTDP1 cells + 20 nM CPT, ATP luminescence, 48 h; also: nearly all actives have a fitted effect of over 55% in size
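Chicken DT40 Tdp1-/- cells complemented with human TDP1, 400 cells/well, exposed to compounds plus 20 nM camptothecin for at least 48 h at 37 C; viability read as ATP content by CellTiter-Glo luminescence.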
DT40 TDP1 no CPT – qHTS for Inhibitors of human tyrosyl-DNA phosphodiesterase 1 (TDP1): qHTS in cells in absence of CPT; actives 15% (n = 420,000); DT40 Tdp1-/- hTDP1 cells, no CPT, ATP luminescence, 48 h; Potency, µM (series often up to 46.2 µM), actives largely listed as inhibitors; also: nearly all actives have a fitted effect of over 55% in size
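Growth of hTDP1-complemented DT40 Tdp1-knockout cells is measured by ATP luminescence after at least 48 hr compound exposure at 37 °C, with DMSO substituting for the 20 nM CPT used in the parallel screen.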
HepG2 viability – kills HepG2 cells in TGF-b inhibitor counter-screen; HepG2 CAGA-GFP viability, ATP luminescence, 18 h; Potency, µM (series often up to 46.1 µM), most hits filed as cytotoxic; actives 0.76% (n = 410,000); AID 588856
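HepG2 CAGA-GFP cells (1000/well, DMEM with 1% FBS) received compound, then TGF-beta at 500 pg/mL final, and were incubated 18 hours at 37 degrees C. Viability was read by CellTiter-Glo luminescence. Media-only wells were set as complete cell-killing and DMSO as no toxicity.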
S-ASM inh – blocks human secretory acid sphingomyelinase. P17405. placental ASM, HMU-PC fluorogenic substrate, 60 min. Potency, µM (highest dose often 57.5 µM), hits mostly inhibitors. actives 0.006% (n = 340,000). AID 504937
Target sequence (P17405 47-631 limits assumed): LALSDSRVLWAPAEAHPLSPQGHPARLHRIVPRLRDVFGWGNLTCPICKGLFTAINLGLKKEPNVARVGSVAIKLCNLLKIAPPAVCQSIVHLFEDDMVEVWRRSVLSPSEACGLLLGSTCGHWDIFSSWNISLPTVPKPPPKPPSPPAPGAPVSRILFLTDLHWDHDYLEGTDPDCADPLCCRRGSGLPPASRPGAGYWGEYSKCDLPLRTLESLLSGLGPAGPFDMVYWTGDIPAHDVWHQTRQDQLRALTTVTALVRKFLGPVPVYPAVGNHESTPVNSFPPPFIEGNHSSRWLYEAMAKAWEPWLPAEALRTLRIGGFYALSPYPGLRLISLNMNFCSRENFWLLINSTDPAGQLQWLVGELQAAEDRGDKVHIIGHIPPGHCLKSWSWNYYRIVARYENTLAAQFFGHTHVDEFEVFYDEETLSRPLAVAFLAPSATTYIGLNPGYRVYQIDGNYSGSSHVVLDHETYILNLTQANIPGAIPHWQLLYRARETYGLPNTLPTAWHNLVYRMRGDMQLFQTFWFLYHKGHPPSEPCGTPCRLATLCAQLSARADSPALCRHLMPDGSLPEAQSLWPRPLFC
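Human placenta-derived ASM preincubated with compound 10 min at room temperature, then reacted with 9 uM (final) fluorogenic HMU-PC substrate for 60 min at 37 C. Stop solution raises pH to 10; fluorescence read at Ex 386/Em 447 nm.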
TGFb SMAD3 inh – inhibitors of TGF-b signaling; HepG2 CAGA-GFP TGF-b/SMAD3 reporter, GFP fluorescence, 18 h; TGF-beta stimulated, 500 pg/mL final; Potency, µM (titrated, usually from 46.1 µM), most hits filed as inhibitors; actives 1.2% (n = 410,000); AID 588855; also: nearly all actives have a fitted effect of over 65% in size
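GFP signal (ex488/em500-530) from TGF-beta-stimulated HEPG2 CAGA-GFP cells, 500 pg/mL final, 18 h at 37 degrees C in DMEM plus 1% FBS, normalized to unstimulated and DMSO-stimulated controls.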
IL1B secr inh – inflammasome signaling inhibition, IL-1 beta readout; THP-1 LPS/ATP IL-1B secretion, AlphaLISA, 16 h; hits give low values; activity change, % at 57.5 µM; actives 4.7% (n = 360,000); in the data active = activity change below about -50%; inconclusive = mostly about -30% to -49%
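THP-1 cells pretreated 1 hr with compounds (up to 57.5 uM final), then stimulated with LPS (250 ng/mL final) plus ATP (1.25 mM final); secreted IL-1B measured by AlphaLISA after 16 hr, decreased signal indicating inhibition.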
Of the large screens only hits and unclear results are named; the others gave an inactive call. Unless noted, calls follow the shape of the dose curve; as a rule, active = well fitted curve in the direction sought with a large enough effect; inconclusive = small, poorly fitted or top-dose-only effect, or another doubt; inactive = no such curve, though single readings can be large; an effect the other way counts as inactive or inconclusive.

Cc1c2cnn(CC(=O)Nc3c(F)c(F)cc(F)c3F)c(=O)c2c(C)n1Cc1ccccc1F	none
C=CC1=CCN(S(=O)C(C)(C)C)[C@@H]1CCO (stereo not given in full)	none
Cc1cc(C(=O)N/N=C/c2ccc[nH]2)no1	TDP1 cell CPT inconclusive, DT40 TDP1 no CPT 18µM
COc1cc(C=O)ccc1OCC(=O)Nc1ccccc1N1CCOCC1	TDP1 cell CPT inconclusive, DT40 TDP1 no CPT inconclusive
O=C(Nc1ccc(/C=C/c2nc3ccccc3o2)cc1)c1ccc(F)cc1	TDP1 cell CPT 21µM, DT40 TDP1 no CPT inconclusive
O=C1C=C(c2ccc(-c3ccccc3)c(F)c2)C[C@@H](c2ccc(Cl)cc2)C1	TDP1 cell CPT 21µM, DT40 TDP1 no CPT inconclusive
CCOC(=O)c1c(C)[nH]c(CCC(=O)NCCCN2CCN(c3ccccc3F)CC2)c1C	TDP1 cell CPT inconclusive, DT40 TDP1 no CPT inconclusive, TGFb SMAD3 inh inconclusive (no result: S-ASM inh, IL1B secr inh)
CCCC1=C(C(=O)OCC)C(c2c(C)nn(-c3ccccc3)c2Cl)C(C#N)=C(N)O1 (stereo not given)	TDP1 cell CPT inconclusive, DT40 TDP1 no CPT 20.6µM
OCCNc1nc(N2CCCCC2)nc2ccccc12	none
Cc1cc(C(=O)N2CCC2(C)C(=O)Nc2cccc3ccccc23)nn1C (stereo not given)	TDP1 cell CPT inconclusive, DT40 TDP1 no CPT inconclusive (no result: S-ASM inh)
O=C(c1ccc2c(c1)N(Cc1ccc(Cl)cc1)C(=O)c1ccccc1S2=O)N1CCN(c2ccccc2F)CC1 (stereo not given)	TDP1 cell CPT 23µM, DT40 TDP1 no CPT 21µM, TGFb SMAD3 inh inconclusive (no result: S-ASM inh, IL1B secr inh)
CN(C)/C=C1/C=C(c2ccccc2)OC1=O	TDP1 cell CPT inconclusive, DT40 TDP1 no CPT inconclusive, IL1B secr inh -53.3
CCOC(=O)c1ccc(NC(=O)c2ccccc2[N+](=O)[O-])cc1	DT40 TDP1 no CPT 18µM
Cn1cccc1/C=C1\SC(=Nc2cccc(O)c2)NC1=O	TDP1 cell CPT 21µM, DT40 TDP1 no CPT 21µM, TGFb SMAD3 inh inconclusive
CN(Cc1nccs1)C(=O)c1cc(COc2cccc3cnccc23)on1	TDP1 cell CPT 7.31µM, DT40 TDP1 no CPT 10.3µM
CN(C)CCCNC(=O)C[C@H]1C[C@H](C(=O)N2CCOCC2)[C@@]2(CCC3CCCC3)c3[nH]c4cc(-c5ccco5)ccc4c3CCN2C1=O	TDP1 cell CPT 23µM, DT40 TDP1 no CPT inconclusive, TGFb SMAD3 inh inconclusive
Cc1ccc(-c2nc(CS(=O)(=O)CC(=O)Nc3ccc(Br)cc3F)c(C)o2)cc1	TDP1 cell CPT inconclusive, DT40 TDP1 no CPT inconclusive (no result: S-ASM inh, IL1B secr inh)
COc1ccc(OC(F)(F)F)cc1CC1(C)C(=O)Nc2cccc(Cl)c21 (stereo not given)	TDP1 cell CPT inconclusive, DT40 TDP1 no CPT 14.6µM, TGFb SMAD3 inh inconclusive (no result: S-ASM inh)
C[C@H]1CN(S(=O)(=O)C(C)(C)C)[C@H](CCO)/C1=C\c1ccccc1	none
CN1C(=O)c2ccc(NC(=O)c3ccc(Cl)cc3Cl)cc2C1=O	none
O=C(CCN1C(=O)c2ccccc2C1=O)N1CCN(c2ccccc2)CC1	none
CC1(C)Cc2ccccc2/C(=C/C(=O)N2CCCCCC2)N1	TDP1 cell CPT 16µM, DT40 TDP1 no CPT 26µM, TGFb SMAD3 inh inconclusive
O=C(COC(=O)c1ccccc1OCCOc1ccccc1)Nc1ccccc1Br	none (no result: S-ASM inh, IL1B secr inh)
CC(=O)Nc1cc(C(F)(F)F)ccc1Oc1cccc(Br)c1	TDP1 cell CPT 23µM, DT40 TDP1 no CPT 13µM, IL1B secr inh inconclusive
COc1ccccc1N1CCN(C(=O)c2cc3c(s2)CCC3)CC1	TDP1 cell CPT inconclusive, DT40 TDP1 no CPT 29µM
S=C(Nc1ccccc1)Nc1nc2ccccc2n1CCOc1ccc(Cl)cc1	TDP1 cell CPT 20.6µM, DT40 TDP1 no CPT 16.4µM, TGFb SMAD3 inh 14.1µM, IL1B secr inh -88.0

Compound activity (PubChem BioAssay)
